The source of these data is the supplement of paper PMC10720658.

± gives the standard deviation of the averaged measurements.

This test deals with AEK1 (Tb927.3.2440). As to the kind of experiment: percent reduction in TR-FRET probe signal relative to DMSO control; higher = stronger displacement of ATP-site probe (binding). As to conditions: 1 µM; incubation time 1 h. Background: In TR-FRET formats the signal depends on donor and acceptor labels being close together.
As for `Cn1cnc(-c2cc3nccc(Oc4ccc(NC(=S)NC(=O)Cc5ccccc5)cc4F)c3s2)c1`, the “percent reduction in TR-FRET probe signal” value (shortened to “percent reduction”) is 10.3 ± 8.6%.

For `CCN1CCN(Cc2ccc(-c3cc4c(N[C@H](C)c5ccccc5)ncnc4[nH]3)cc2)CC1`, the “percent reduction” value came out at 12.6 ± 16%.

`Cc1ncc(-c2ccnc(Nc3ccc(S(C)(=O)=O)cc3)n2)n1C(C)C`: the “percent reduction” value is -3.5 ± 1.6%.

In the case of `COc1nccc(-c2c(-c3ccc(F)cc3)ncn2[C@H]2CC[C@H](O)CC2)n1`, the “percent reduction” value is -2.94 ± 9.9%.

With `Nc1cccc(-c2cc3c(Oc4cccc(O)c4)ncnc3[nH]2)c1`, the “percent reduction” value worked out at 18.7 ± 22%.

As for `CC[C@@](C)(Nc1ccnc(-c2c[nH]c3ncccc23)n1)C(=O)NCC(F)(F)F` [Decernotinib (VX-509)], the “percent reduction” value is -1.74 ± 4.4%.

Turning to `Cc1c[nH]c(-c2cnc(NCCNc3ccc(C#N)cn3)nc2-c2ccc(Cl)cc2Cl)n1`, the “percent reduction” value was 2.8 ± 12%.

Turning to `CN1CCN(c2ccc(-c3ccncc3-c3cc(F)c(O)c(F)c3)cc2)CC1`, the “percent reduction” value was determined as 1.75 ± 5.2%.

On to `O=c1cc(-c2cccc3c2Sc2ccccc2S3)oc(N2CCOCC2)c1`, for which the “percent reduction” value is -8.85 ± 7.2%.

Turning to `Cc1ccccc1-n1c(Cn2nc(-c3cccc(O)c3)c3c(N)ncnc32)nc2cccc(C)c2c1=O`, the “percent reduction” value stood at 1.94 ± 11%.

For `Cc1cc(Nc2nc(N[C@@H](C)c3ccc(F)cc3)c(C#N)cc2F)n[nH]1`, the “percent reduction” value turned out to be 56.3 ± 7.3%.

Consider `CCOC(=O)c1cnc2ccc(-c3cncc(NS(=O)(=O)c4ccccc4)c3)cn12`, for which the “percent reduction” value was -3.6 ± 8.8%.

Consider `C=CC(=O)Nc1cccc(Oc2nc(Nc3ccc(N4CCN(C)CC4)cc3)nc3ccsc23)c1`, for which the “percent reduction” value is -10.3 ± 4.1%.

`CCCNC(=O)c1cn2ncnc(Nc3cc(C(=O)NC4CC4)ccc3C)c2c1C`: the “percent reduction” value was determined as 10.5 ± 8.4%.

For the molecule `Cc1c(NC(=O)c2ccc(C(C)(C)C)cc2)cccc1-c1cn(C)c(=O)c(Nc2ccc(C(=O)N3CCOCC3)cc2)n1`, the “percent reduction” value was -8 ± 7.8%.

Consider `CCc1nc(-c2cccc(C)c2)c(-c2ccnc(NC(=O)c3ccccc3)c2)s1`, for which the “percent reduction” value is -2.96 ± 11%.

Turning to `C[C@@H](NC(=O)c1ncnc(N)c1Cl)c1ncc(C(=O)Nc2cc(C(F)(F)F)c(Cl)cn2)s1`, the “percent reduction” value is -3.59 ± 11%.

For the molecule `NC1(C(=O)N[C@@H](CCO)c2ccc(Cl)cc2)CCN(c2ncnc3[nH]ccc23)CC1`, the “percent reduction” value was determined as 3.79 ± 1.4%.

With `Cc1cc(Nc2cc(N3CCN(C)CC3)nc(/C=C/c3ccccc3)n2)n[nH]1`, the “percent reduction” value worked out at 20.9 ± 12%.

With `COc1cc(Nc2ncc(F)c(Nc3ccc4c(n3)N(COP(=O)(O)O)C(=O)C(C)(C)O4)n2)cc(OC)c1OC` [Fostamatinib (R788)], the “percent reduction” value worked out at 31.3 ± 1.3%.

Consider `Cc1ccc(Nc2nccc(N(C)c3ccc4c(C)n(C)nc4c3)n2)cc1S(N)(=O)=O` [Pazopanib], for which the “percent reduction” value is 7.95 ± 16%.

Regarding `C#Cc1cccc(Nc2ncnc3cc(OCCOC)c(OCCO)cc23)c1.Cl`, the “percent reduction” value was -0.453 ± 12%.

On to `CCc1cccc(CC)c1NC(=O)N1Cc2[nH]nc(NC(=O)c3ccc(N4CCN(C)CC4)cc3)c2C1`, for which the “percent reduction” value amounted to 29.3 ± 8.1%.

As to `Cc1[nH]c(/C=C2\C(=O)Nc3ccc(S(=O)(=O)N(C)c4cccc(Cl)c4)cc32)c(C)c1C(=O)N1CCN(C)CC1`, the “percent reduction” value came to 34.1 ± 16%.

For the molecule `CC(C)CCN1c2nc(Nc3cc(F)c(O)c(F)c3)ncc2N(C)C(=O)C1C` (configuration not stated), the “percent reduction” value was -13.7 ± 9.2%.

Consider `Cc1cc(Nc2cc(N3CCN(C)CC3)nc(Sc3ccc(NC(=O)C4CC4)cc3)n2)n[nH]1` [VX-680 (Tozasertib, MK-0457)], for which the “percent reduction” value was found to be 10.3 ± 20%.

As to `C=CC(=O)Nc1ccc2ncnc(Nc3ccc(OCc4cccc(F)c4)c(Cl)c3)c2c1.Cc1ccc(S(=O)(=O)O)cc1`, the “percent reduction” value amounted to 4.49 ± 7.8%.

In the case of `CO[C@@H](C)Cn1c(=O)n(C)c2cnc3ccc(-c4cncc(C(C)(C)O)c4)cc3c21`, the “percent reduction” value is 3.02 ± 4.9%.

Consider `Cc1ccc(F)c(NC(=O)Nc2ccc(-c3cccc4[nH]nc(N)c34)cc2)c1` [Linifanib (ABT-869)], for which the “percent reduction” value came to 1.08 ± 12%.

Regarding `COc1cc2nccc(Oc3ccc(NC(=O)Nc4cc(C)on4)c(Cl)c3)c2cc1OC` [Tivozanib (AV-951)], the “percent reduction” value was -2.48 ± 4.1%.

`CCOc1cc(N2CCC(O)CC2)ccc1Nc1ncc2c(n1)N(C)c1ccccc1C(=O)N2C`: the “percent reduction” value is -8.09 ± 7.7%.

As for `CN1CCN(Cc2ccc(-c3cnc4[nH]cc(-c5ccc6[nH]ccc6c5)c4c3)cc2)CC1`, the “percent reduction” value was found to be 11.2 ± 7.5%.

Take `O=C1NC(=O)/C(=C/c2ccc(-c3ccc(F)cc3O)o2)S1`: the “percent reduction” value came out at 16 ± 24%.

Take `Cc1cc(Nc2nc(N[C@@H](C)c3ncc(F)cn3)ncc2Cl)n[nH]1`: the “percent reduction” value turned out to be 56.5 ± 16%.

As to `O=C1c2ccc(Nc3ccc(F)cc3F)cc2CCc2ccc(OC[C@H](O)CO)cc21` [Skepinone-L], the “percent reduction” value was -1.27 ± 10%.

With `CNc1nc(Nc2cnn([C@H]3CCN(C4COC4)C[C@@H]3F)c2Cl)ncc1C(F)(F)F`, the “percent reduction” value worked out at 9.94 ± 3.4%.

As for `CNS(=O)(=O)C[C@H]1CC[C@H](N(C)c2ncnc3[nH]ccc23)CC1.O=C(O)/C=C\C(=O)O` [Oclacitinib], the “percent reduction” value came to 6.94 ± 17%.
